Measured values as given in ChEMBL document CHEMBL3988442, “University of Dundee, Small-Polar-MMV Screening Library” (2021).
Among all 48,000 compounds or so, about 13,000 (27%) showed an effect of 50% or more. This is one part of the list.

Test system: Wolbachia pipientis
Test: Anti-Wolbachia Cell-Based Screen
Type: functional
Design: scale not given: in the data most compounds retested in dose-response had high values
Conditions: 5 µM

| SMILES | Percent Effect [%] |
| --- | --- |
| CO[C@H]1CN(Cc2ccc(C)o2)[C@@H]2CCCO[C@H]12.O=C(O)C(F)(F)F | -4.054 |
| O=C(Nc1ccc(Cn2cccn2)cc1)N1CCC2(CC1)OCCO2 | -11.32 |
| CS(=O)(=O)N1CCC(Nc2ccc(C#N)c(C(F)(F)F)c2)CC1 | -23.63 |
| CCN1CCNC(=O)C12CCN(C(=O)Cc1ccccn1)CC2 | 118.9 |
| O=C1Nc2ccccc2CC12CCCN2Cc1cccnc1 (configuration not stated) | 106.6 |
| Cl.O=C(C1CCC1)N1CCC2(CCNCC2)C1 | -22.91 |
| CN(Cc1nc(C2CC2)no1)C(=O)CN1CC(c2ccccc2)CC1=O (configuration not stated) | -16.31 |
| O=C(c1csc(-c2ncccn2)n1)N1CCN2CCCCC2C1 (configuration not stated) | -3.286 |
| CC(C)CN1CC[C@@H]2[C@@H]1CCN2C(=O)N(C)C.O=C(O)C(F)(F)F | -11.1 |
| O=S1(=O)CCC(n2cc(C3=CCN(CCn4cccc4)CC3)cn2)C1 (configuration not stated) | -6.845 |
| CCN1CC(=O)NCC12CCN(C(=O)c1ccno1)C2.O=C(O)C(F)(F)F (configuration not stated) | -6.47 |
| CCCn1cc(C(=O)NC(C(=O)O)c2ccccc2C(F)(F)F)c(C)n1 (configuration not stated) | 7.837 |
| Cc1nc(C)c(CC(=O)N2C[C@@H]3CC[C@H](C2)N(CC2CC2)C3)s1 | 5.812 |
| O=C(O)C(F)(F)F.O=C(O)C(F)(F)F.O=C(O)C(F)(F)F.c1ccc(CN2CC[C@@H]3[C@@H](CO[C@@H]3CNc3ncccn3)C2)nc1 | 94.77 |
| Cc1cc(CN2CC[C@@H]3O[C@@H](c4nnc(C)o4)C[C@H]3C2)no1 | 110.6 |
| CCN(CC)C[C@H]1CN2CC[C@H]1C[C@@H]2CNC(=O)c1ccco1 | -16.25 |
| CO[C@@H]1CCN(c2ncc(F)cn2)[C@@H]2CN(CC3CC3)C[C@@H]21 | 9.085 |
| Cc1cccc(CN2C[C@H](NS(C)(=O)=O)[C@@H]3OCCC[C@@H]32)n1.O=C(O)C(F)(F)F.O=C(O)C(F)(F)F | -8.995 |
| COCc1cncc2c1CCN(Cc1cnn(C)c1)C2.O=C(O)C(F)(F)F.O=C(O)C(F)(F)F | 0.729 |
| Cn1cc(CN2C[C@@H]3[C@@H](C2)OCC(=O)N3Cc2ccncc2)cn1 | -7.726 |
| FC1(F)CCNCC12CCN(c1ccccn1)C2 (configuration not stated) | -2.564 |

| SMILES | Percent Effect [%] |
| --- | --- |
| CC(C)N(C)Cc1cncc2c1CCN(C1CCOCC1)C2.Cl.Cl.Cl | 97.34 |
| Cn1ccnc1CN1CCN2C[C@H](OCc3cccnc3)C[C@H]2C1.O=C(O)C(F)(F)F.O=C(O)C(F)(F)F.O=C(O)C(F)(F)F | -4.128 |
| COc1cccc([C@@H]2CCN(Cc3ccc4ccccc4n3)C[C@H]2O)c1 | -2.697 |
| CNC(=O)[C@@H]1C[C@H]2CN(Cc3c(C)noc3C)C[C@H]2N1C(C)C.O=C(O)C(F)(F)F.O=C(O)C(F)(F)F | -23.54 |
| COC(=O)N1CC2(CCNCC2)c2cc(Cl)ccc21.Cl | 101.7 |
| COCCN1CCC12CCN(C(=O)c1ccc(C)nc1)C2.O=C(O)C(F)(F)F (configuration not stated) | 107.4 |
| COCCN1CCC2(CC1)C(=O)Nc1ccc(C(=O)NC(C)C)cc12.O=C(O)C(F)(F)F | 101 |
| Cc1ccc2nc(C)c(C)c(C(=O)N[C@H]3COC[C@@H]3N3CCCC3)c2c1 | -0.09991 |
| CN(CCc1ccccc1)Cc1c(C2CC2)[nH]c2ncccc12 | 128 |
| Cn1ccnc1CN1CCN2C[C@H](Oc3cncnc3)C[C@H]2C1.O=C(O)C(F)(F)F.O=C(O)C(F)(F)F | -0.7067 |
| Cc1ccc(CN2C[C@@H](OCc3ccccn3)[C@H]3COC[C@H]32)o1.O=C(O)C(F)(F)F.O=C(O)C(F)(F)F | 91.93 |
| CC(C)c1cc(CN2CCNCC2)no1 | 116.8 |
| c1cncc(NCCNC2CCCNC2)c1 (configuration not stated) | 1.696 |
| O=C(Nc1cccnc1)[C@H]1CN(Cc2ccco2)C[C@H]2OCC[C@@H]12.O=C(O)C(F)(F)F.O=C(O)C(F)(F)F | -18.85 |
| O=C(c1ccoc1)N1CCO[C@@H]2CNC[C@@H]21 | 113.2 |
| COc1ccc(C(=O)C2CCCN(CCCn3cccn3)C2)c(OC)c1 (configuration not stated) | -1.04 |
| CS(=O)(=O)N1CCC(C(=O)N2CCC3(CC2)OCCCO3)CC1 | 6.012 |
| CC(C)N(C)Cc1cncc2c1CCN(CC1CC1)C2.Cl.Cl.Cl | 102.9 |
| Cc1ccc(N2CC[C@@H]3[C@@H]2CCN3Cc2ccsc2)nn1.O=C(O)C(F)(F)F.O=C(O)C(F)(F)F | 101.6 |
| Cc1cnc(N2CCN3C[C@H](OCc4ccccn4)C[C@H]3C2)nc1.O=C(O)C(F)(F)F.O=C(O)C(F)(F)F | 0.855 |
| FC1(F)CCNCC12CCN(c1cccnc1)C2.O=C(O)C(F)(F)F.O=C(O)C(F)(F)F (configuration not stated) | -21.44 |

| SMILES | Percent Effect [%] |
| --- | --- |
| CNC(=O)c1ccc2c(c1)C1(CCN(CC(C)C)CC1)C(=O)N2.O=C(O)C(F)(F)F | -7.062 |
| CCc1cc(N2CCNCC2)n2nc(C)c(C)c2n1 | -8.161 |
| CC[C@H]1CN2CC[C@H]1C[C@@H]2CNCc1ccc(N(C)C)cc1 | 11.9 |
| Cc1noc(C)c1CN1CCCC2(C1)CN(c1nncs1)CCO2 (configuration not stated) | -8.738 |
| COc1ccc(C2SCC(=O)Nc3ccsc32)cc1OC (configuration not stated) | -3.857 |
| Cc1ccc(O[C@@H]2C[C@H]3CN(c4ncc(F)cn4)CCN3C2)cc1.O=C(O)C(F)(F)F.O=C(O)C(F)(F)F | 83.44 |
| O=C(C1CCC1)N1CC[C@]2(O)CCN(Cc3ncccn3)C[C@@H]2C1 | 9.794 |
| Fc1cnc(N2CCOCC3(CCCNC3)C2)nc1 (configuration not stated) | -3.763 |
| Fc1cnc(N2CC3(CCN(CC4CC4)C3)C2)nc1.O=C(O)C(F)(F)F | 6.625 |
| Cc1nc(CN2CCOC3(CCCC3)C2)oc1C | 98.63 |
| O=C(N1CCCO1)[C@]12COC[C@H]1CN(Cc1cccnc1)C2.O=C(O)C(F)(F)F.O=C(O)C(F)(F)F | 2.039 |
| CN1C(=O)CCC12CCCN(Cc1nccs1)C2.O=C(O)C(F)(F)F (configuration not stated) | 0.9809 |
| NCC1(c2cccc(C(F)(F)F)c2)CCOCC1 | -0.8853 |
| CC1COC2(CCN(C(=O)c3ncoc3C(C)C)CC2)O1 (configuration not stated) | 0.05226 |
| CN1CCC2(COCc3cnc(N4CCOCC4)nc32)C1.O=C(O)C(F)(F)F (configuration not stated) | -0.9764 |
| COCc1cncc2c1CCN(Cc1cccs1)C2.O=C(O)C(F)(F)F.O=C(O)C(F)(F)F | 82.87 |
| CN(C)CCN(C(=O)Cc1ccc2c(c1)OCCO2)C1CCN(C)CC1.O=C(O)CC(O)(CC(=O)O)C(=O)O | 109 |
| Cc1cnc(N2CCCC3(CCCN(C)C3)C2)nc1 (configuration not stated) | -6.547 |
| O=C([C@@H]1CC[C@@H]2[C@@H](CCN2Cc2ccncc2)O1)N1CCCCO1 | -7.886 |
| COCCN1CCO[C@@H]2CN(S(=O)(=O)c3cccnc3)C[C@@H]2C1.O=C(O)C(F)(F)F.O=C(O)C(F)(F)F | 120.4 |
| Cc1noc(C)c1CN1CC[C@@H]2O[C@@H](COCC(C)C)CC[C@@H]21.O=C(O)C(F)(F)F | -18.54 |

| SMILES | Percent Effect [%] |
| --- | --- |
| Cc1nn(CCNC(C)Cn2ccnc2)c(C)c1Cl (configuration not stated) | -2.201 |
| COCCCNC(=O)c1cn(C(C)(C)C)c2ncccc12 | 120.5 |
| CCCN1CC2(CCN(c3ncc(F)cn3)CC2)CC1C(=O)O (configuration not stated) | 2.005 |
| CN1CCN(C[C@H]2CN3CC[C@H]2C[C@@H]3CNC(=O)c2ccco2)CC1 | -8.219 |
| COCCN1C[C@@H](C)[C@@]2(COCCN(C(=O)c3ccncc3)C2)C1.O=C(O)C(F)(F)F.O=C(O)C(F)(F)F | 2.912 |
| CC(=O)c1cc(CC(=O)N2CCN(CCOc3ccccc3)CC2)cs1 | -5.45 |
| O=C(O)C(F)(F)F.O=C(O)C(F)(F)F.O=C1NCC[C@]12CN(Cc1cccnc1)C[C@H]2c1ccccc1 | -5.552 |
| CN(C)CCN1CCN(CC2CC2)c2ncccc2C1 | 104.8 |
| CC[C@@H]1N(Cc2ccccn2)CCC[C@]12CCC(=O)N2CCOC | 95.06 |
| Cn1cc(CN2CC[C@H]3CO[C@H](CNc4ncccn4)[C@H]3C2)cn1.O=C(O)C(F)(F)F.O=C(O)C(F)(F)F | -23.96 |
| CC(C)(O)CNc1ccc(C#N)c(C(F)(F)F)c1 | 7.337 |
| Cc1noc(C)c1CN1C[C@@H]2CN(C(=O)c3cnccn3)C[C@@H]2C1.O=C(O)C(F)(F)F | 12.22 |
| O=S(=O)(NC[C@H]1C[C@@H]2CCN1C[C@@H]2CN1CCOCC1)c1ccccc1 | -10.01 |
| O=C(Cc1cccnc1)N1C[C@H]2CC[C@@H]1CN(Cc1ccc(F)cc1)C2 | 4.977 |
| Cc1cc(N(C)C)nc(C2CCCNC2)n1.Cl (configuration not stated) | 130.2 |
| O=C(c1ccccc1)N1CCOC2CNCC[C@H]21 (some centres not stated) | 121.8 |
| CN1CCC(c2cncc(N(C)C)n2)CC1 | 94.73 |
| Cc1nc(C2(NCC(=O)NCc3cccs3)CCCCC2)no1 | 113.6 |
| O=C(Cc1cnc(-c2c(Cl)cccc2Cl)s1)N1CCC2(CC1)OCCO2 | 110.5 |
